# Screening data as filed in PubChem.
# MK inhibit: S. pneumoniae mevalonate kinase inhibition. AID 555. purified MK, PK/LDH-coupled NADH absorbance 340 nm. inhibition, % at 10 µM. actives 0.48% (n = 65,000);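 active = ranked among the strongest by inhibition in the single 10 µM screen, a fixed top-ranked set picked for dose follow-up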
# Abs 340nm: compounds absorbing at 340 nm; compound absorbance at 340 nm, fold over control; fold change at 10 µM; 65,000 tested, under 10 active; AID 708;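 active = at 10 µM dose, initial 340 nm absorbance at least 2 fold that of control wells; inactive = change under 2 fold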;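 note: initial absorbance extrapolated from kinetic A340 decline of NADH oxidation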
# Fluor 339 460: intrinsic fluorescence of library compounds, ex339/em460 – biochemical, MLSMR library, data from DPM-DC assay, artefact control, profiling panel; compound autofluorescence, ex339/em460 nm, NADH buffer; stronger effect = higher value; 1 = no-compound wells, NADH background; actives 5.5% (n = 65,000); fluorescence fold increase at 10 µM; AID 709;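 active = at 10 µM, mean starting fluorescence two-fold or more over control wells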;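 note: signal is the first read of a kinetic run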
# Spn DPM-DC inh: inhibitors of Streptococcus pneumoniae diphosphomevalonate decarboxylase; purified DPM-DC, PK/LDH coupled NADH fluorescence; calls only at 10 µM; actives 0.49% (n = 65,000); AID 556;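 active = the 320 compounds with the highest percent inhibition in the single-dose primary screen, excluding strongly autofluorescent ones, cut at about 32% in these data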;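 note: kinetic rate of NADH fluorescence loss reporting ADP formed by the decarboxylase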
# Spn PMK inh: S. pneumoniae PMK inhibition. AID 539. inhibition, % at 10 µM. purified PMK, PK/LDH-coupled NADH absorbance 340 nm. actives 0.49% (n = 65,000);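 active = top-ranked compounds by inhibition in the single 10 µM screen, taking a fixed number of the strongest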;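 note: 0% = full reaction with DMSO carrier and 100% = background rate without enzyme reaction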
# NADH coupling: inhibitors of enzymes used to reach an NAD/NADH endpoint; actives 0.02% (n = 65,000); IC50, µM (doses to about 10 µM), for the others: at the highest dose inhibition; coupled PK/LDH NADH assays, four targets;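 active = single-dose screening hits from any of four coupled enzyme assays that gave an IC50 when retested across doses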;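 note: the DPM-DC format reads NADH fluorescence rather than 340 nm absorbance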
# The depositor's hits bear a star; i = inactive; x = no result shown; + = active, no number. The list is not random: actives were taken first. Their share in the collection is about 6.3%.
SMILES,MK inhibit,Abs 340nm,Fluor 339 460,Spn DPM-DC inh,Spn PMK inh,NADH coupling
O=C(COC(=O)c1ccco1)NC1CCCCC1,0,1,1,i,25*,8%
COc1ccc(CN2C(=O)c3cccnc3C2Nc2cc(Cl)ccc2OC)cc1 (stereo not given),83*,1,1,i,14,17%
CCOC(=O)c1sc(=NC(=O)c2cc(OC)c(OC)c(OC)c2)n(C)c1C,6,1.1,4.3*,x,9,8%
Cc1ccccc1NC(=O)CSc1nc(N)c(C#N)c(-c2cccs2)c1C#N,0,1,1.6,i,8,5%
COc1ccc(-c2nn3c(-c4ccco4)nnc3s2)cc1OC,11,1.1,1.5,+,8,17%
CCN(CC)C(=O)CSc1ncnc2c(-c3cccs3)nsc12,0,1.1,2.6*,i,10,11%
O=C(Nc1cccc(F)c1)c1ccc2c(c1)OCO2,18,1,1.1,i,8,4%
CCOCCCNC(=O)c1cc2c(=O)n3cccc(C)c3nc2n1C,0,1.1,2.1*,x,2,1%
CCc1cc(=O)oc2cc(C)c3c(C)coc3c12,5,1.1,2.4*,i,6,14%
Cc1oc2cc(O)ccc2c(=O)c1Oc1ccccc1,5,1.1,2.2*,x,0,3%
Cc1cc(C)n(-c2nc3sc4c(c3c3nnc(SCC(N)=O)n23)CC(C)(C)OC4)n1,3,1.1,2.7*,i,0,0%
Cc1cn2nc(N)c3ccccc3c2n1,2,1,5*,x,13,8%
Nc1ccc2oc(-c3cccc(Br)c3)nc2c1,9,1.1,2*,x,1,5%
CC(=O)NC(CCS(C)(=O)=O)C(=O)Nc1c(C)cccc1C (stereo not given),47*,1,1.3,i,1,16%
O=C(O)c1cc2n(n1)C(C(F)(F)F)CC(c1ccco1)N2 (stereo not given),3,1.1,1.1,i,2,2%
N=c1cc(C2(O)CCCCC2)n2c(nc3ccccc32)s1,1,1,1.1,i,0,0%
CCN(CC)c1ccc(C2C(C(=O)Nc3ccccn3)=C(C)NC3=C2C(=O)CC(C)(C)C3)cc1 (stereo not given),3,1.1,1.6,i,4,6%
N#C/C(=C(/O)COC(=O)Cc1c[nH]c2ccccc12)c1nc2ccccc2[nH]1,0,1.1,1.1,i,12,5%
O=c1c2c3nc4ccccc4nc3n(/N=C/c3cccs3)c2ncn1-c1ccccc1,5,1.1,1.2,i,2,2%
Cc1ccc2cccc(SCC(=O)N3CCOCC3)c2n1,6,0.99,2.5*,x,11,5%
CCCCCCC(=O)N1CCC(c2nc3c(nnn3Cc3ccccc3Cl)c(=O)[nH]2)CC1,0,1,1.1,i,6,2%
CN(CC1CCCO1)S(=O)(=O)c1ccc(C(=O)Nc2nc3cc4c(cc3s2)OCO4)cc1 (stereo not given),6,1.1,1.5,i,13,6%
O=c1c2c(nc3c(-c4ccc(Cl)cc4)c[nH]n13)CCCC2,0,1,4.1*,x,1,1%
Cc1ccc2[nH]c(=O)c(CN(Cc3cccs3)Cc3nnnn3Cc3ccccc3)cc2c1,8,1,1.2,i,11,6%
CCC(C)(C)n1nnnc1C(c1cc2cc3c(cc2[nH]c1=O)OCO3)N1CCN(C)CC1 (stereo not given),1,1.1,3.8*,x,20,11%
SMILES,MK inhibit,Abs 340nm,Fluor 339 460,Spn DPM-DC inh,Spn PMK inh,NADH coupling
COCc1cc(C)nc(N2CCN(c3ccccc3)CC2)c1C#N,0,1,1.2,i,0,0%
COCCCNc1nc2ccccc2nc1NS(=O)(=O)c1cccs1,7,1.1,1.2,i,16,8%
CCOC(=O)C1CCN(Cc2cn[nH]c2-c2ccccc2)CC1,7,1,3.8*,x,12,10%
O=C(COC(=O)Cc1cccs1)Nc1ccccc1,0,0.99,1.1,i,10,3%
O=C1C(=O)N(CCN2CCOCC2)C(c2ccncc2)/C1=C(/O)c1ccc2c(c1)OCO2 (stereo not given),79*,1.1,1.1,i,0,26%
c1ccc2nc(-c3nc4ccccc4[nH]3)ccc2c1,2,1,2.3*,x,0,3%
COc1ccccc1-c1cc(C(=O)NC(C)C)no1,2,1,1.2,i,11,4%
Nc1c(C(=O)NCCN2CCOCC2)c2nc3ccccc3nc2n1CCc1ccccc1F,18,1,3.9*,x,2,10%
CCCc1cc(C(=O)NCC(C)C)no1,5,1,1,i,1,3%
CC(C)Cn1nc(NS(=O)(=O)c2ccccc2)c2cc3ccccc3nc21,2,1,1.2,i,0,1%
Cc1ccc(OCc2nnc(NC(=O)Cc3cccs3)s2)cc1,11,1,1.1,i,0,4%
CC1CCc2c(sc(NC(=O)c3noc4c3CCCC4)c2C(N)=O)C1 (stereo not given),6,1.1,4.8*,x,0,3%
Cc1n[nH]c(C)c1N1C(=O)c2cccc3c(N4CCCCCC4)ccc(c23)C1=O,5,1,1.1,i,32*,12%
CCCNC(=O)c1c(N)n(-c2ccc3c(c2)OCO3)c2nc3ccccc3nc12,7,1.1,1.4,i,15,9%
COC(=O)c1ccc(NC(=O)Cn2nnc3ccccc32)cc1,8,1.1,1,i,10,3%
COc1cccc(C2C3=C(CCCC3=O)Nc3nc4ccccc4n32)c1OC (stereo not given),7,1.1,5*,x,9,8%
CCCc1cc(N2CCCC2)n2nc(C)c(-c3ccccc3)c2n1,10,1,2.9*,i,0,4%
CCOC(=O)N1CCN(S(=O)(=O)c2ccc(C(=O)Nc3nc4ccc(F)cc4s3)cc2)CC1,8,1.1,4.6*,x,22,15%
CN(C(=O)c1ccncc1)c1nnc(-c2ccccn2)s1,0,1,3.1*,i,21,15%
Cc1n[nH]c(=S)n(/N=C/c2ccccn2)c1=O,11,1.1,1.1,i,43*,23%
CC(NC(=O)C1CCCN(S(=O)(=O)c2cnc[nH]2)C1)c1ccccc1 (stereo not given),11,0.98,0.95,i,0,5%
COc1ccc(NC(=O)NS(=O)(=O)c2ccc(C)cc2)c(OC)c1,12,1,1.6,i,11,8%
Cc1cc(C)n2nc3nc4c(cc3c2n1)CCCC4,5,1.1,2.2*,x,7,6%
O=c1oc(-c2ccccc2)nc2c1cnn2-c1ccccc1,6,1.1,1.1,i,0,5%
COc1ccc(-c2c(C(F)(F)F)oc3c(CN4CCN(C)CC4)c(O)ccc3c2=O)cc1,2,1,1.1,i,12,4%
